# MCF10A rerep – DNA re-replication induction in MCF 10a cells. AID 624296. Potency, µM (titrated, usually from 46.1 µM), for the others: at the highest dose activity, positive = re-replication, usual class: activators. MCF 10A DNA re-replication, Hoechst nuclear intensity, 48 h. 350,000 compounds, 2.9% hits; also: % of control where 0% means no effect; nearly all actives have a fitted effect of over 50% in size
# KB-V1 cytotox – KB-V1 MDR subline cytotoxicity; KB-V1 MDR cells viability, CellTiter-Glo, 72 h; Potency, µM (titrated, usually from 46.1 µM), usual class: cytotoxic; 400,000 compounds, 3.4% hits; AID 1347076; also: % is scaled to controls: 0 for no effect and ±100 for the full control effect; nearly all actives have a fitted effect of over 60% in size
#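 Cells of the MDR subline KB-V1 are plated, dosed with compound at multiple concentrations, and incubated 72 h at 37 degrees C; CellTiter-Glo is then added and luminescence read after 10 min.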
# HT1080-NT tox – kills 2HG-producing HT-1080-NT fibrosarcoma cells; HT-1080-NT fibrosarcoma viability, CellTiter-Glo ATP luminescence, 48 h; Potency, µM (highest dose often 46.1 µM), for the others: at the top dose activity, negative = less viability, actives largely listed as cytotoxic; 360,000 compounds, 1.6% hits; AID 686970;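 also: NT is the 2HG producing partner of a matched IDH1 knockdown line; 0% = DMSO-treated cells and -100% = media-only wells without cells; nearly all actives have a fitted effect of over 55% in size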
#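 Luminescent CellTiter-Glo readout after 48 hours of compound exposure at 37 degrees C defined viability of HT-1080-NT cells. Activity was normalized to DMSO wells and cell-free media wells; concentration-response curves were fitted and assigned curve classes.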
# HT1080 IDH1KD tx – toxicity to HT-1080 IDH1 knockdown cells (counter line); HT-1080 IDH1 knockdown viability, ATP luminescence, 48 h; Potency, µM (highest dose often 46.1 µM), without a hit: top-dose activity, negative = toxicity, usual class: cytotoxic; 360,000 compounds, 2% hits;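 also: 0% = DMSO wells and -100% = cell-free medium wells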
#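 IDH1KD HT-1080 cells, 750/well, RPMI + 5% FBS; compound pinned after 2 h settling; 48 h, 37 °C; CellTiter-Glo luminescence; % activity normalised to DMSO and no-cell wells; curves fitted, classed by r2 and efficacy.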
# KB-3-1 cytotox – KB-3-1 parental cell cytotoxicity; AID 1347075; Potency, µM (doses to about 46.1 µM), usual class: cytotoxic; 400,000 compounds, 1.4% hits; KB-3-1 viability, CellTiter-Glo ATP luminescence, 72 h; also: % is scaled to controls: 0 for no effect and ±100 for the full control effect; nearly all actives have a fitted effect of over 60% in size
#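 Parental KB-3-1 viability, qHTS format: 72 h compound exposure, 37 °C; CellTiter-Glo; media-only wells and DMSO plates as controls; concentration-effect fits on corrected data.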
# SW480 rereplic – inducers of DNA re-replication in SW480 colon cancer cells | Potency, µM (doses to about 46.1 µM), for the others: top-dose re-replication activation, usual class: activators | AID 624297 | SW480 DNA re-replication, Hoechst DNA content imaging, 48 h | 340,000 compounds, 1.8% hits; also: % of control where 0% means no effect; nearly all actives have a fitted effect of over 55% in size
#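 Hoechst fluorescence of nuclei (405 nm excitation, 500-530 nm emission) measured by plate-scanning imager after 48 hr compound exposure at 37 C; re-replication scored as increased number of nuclei with elevated intensity.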
# * = called active by the depositor; i = inactive; ? = inconclusive; / = not tested or not shown; ! = not active in a repeat; [ ] = remark or other dose. A selection: hits, their analogues and other compounds. The true share with any hit is near 8%. Calls follow the shape of the dose curve; as a rule, active = well fitted curve in the direction sought with a large enough effect; inconclusive = small, poorly fitted or top-dose-only effect, or another doubt; inactive = no such curve, though single readings can be large; an effect the other way counts as inactive or inconclusive. Potency is read from the fitted curve at half-maximal effect.
SMILES,MCF10A rerep,KB-V1 cytotox,HT1080-NT tox,HT1080 IDH1KD tx,KB-3-1 cytotox,SW480 rereplic
COc1ccc(OC(=O)c2cccc(S(=O)(=O)N3CC(C)OC(C)C3)c2)cc1 (stereo not given),-4%,i,2%,10%,i,2%
CCOc1ccc(CCNC(c2nnc(-c3ccccc3)o2)c2ccccc2Cl)cc1OCC (stereo not given),/,i,/,/,?,/
COc1ccc(Cn2c(CO)cnc2SCC(=O)NCc2ccco2)cc1,/,i,/,/,i,/
O=C(O)c1cc(S(=O)(=O)N2CCCCC2)ccc1N1CCCCC1,-1%,/,-7%,-2%,/,-9%
CCOC(=O)N1CCN(c2cc(C)c(C(C)=O)cc2F)CC1,15%,i,3%,6%,i,2%
COc1ccc(CNC(=O)CCCN2C(=O)CCn3nc(-c4cn(C)c5ccccc45)cc32)cc1,/,i,/,/,i,/
Cc1ccc(NC(=O)c2ccc3c(c2)NC(=O)c2ccccc2S3)cc1,/,9.2µM*,/,/,6.5µM*,/
O=C(CSc1nc(-c2ccc(Cl)cc2)cs1)Nc1cccc([N+](=O)[O-])c1,-2%,?,16µM*,?,?,-4%
Clc1cccc(Cc2c(-c3ccco3)nc3ccc(Br)cn23)c1,/,i,?,16µM*,i,/
Cc1ccc(S(=O)(=O)c2c(C)cc(C)nc2Cl)cc1,1%,13µM*,0%,-1%,i,-5%
Cc1nc(-c2ccccc2)sc1C(=O)NN,18µM*,i,?,?,?,?
CC(NC(=O)c1cc(COc2ccc3ncccc3c2)on1)c1ccc(F)cc1 (stereo not given),7%,i,-22%,?,?,2%
COc1ccc(C(=O)Nc2ccc(C)cn2)c(OC)c1,14%,16µM*,?,-8%,?,-2%
Cc1cccnc1NC(=O)/C=C/c1ccc2c(c1)OCO2,-27%,?,-9%,0%,i,-34%
CC(=O)c1cccc(NC(=O)CCS(=O)(=O)c2cc(Br)cc3c2N(C(=O)C2CC2)CC3)c1,/,i,/,/,i,/
COc1ccc(C(=O)CC(SCC(NC(C)=O)C(=O)O)c2ccc(Cl)cc2)cc1OC (stereo not given),21%,13µM*,0%,11%,i,?
CCOC(=O)c1ccc(Nc2nc(=O)c3cccnc3s2)cc1,?,6.5µM*,?,2.2µM*,i,1%
NCCCNc1ccc(Br)cn1,/,/,23%,5%,/,/
COC(=O)/C=C\C(C#N)(C#N)N=Cc1ccc(OC)cc1,13µM*,i,?,5.8µM*,?,6.5µM*
Cn1c(SCc2cccc([N+](=O)[O-])c2)nc2c(c1=O)SCC2,0%,4.1µM*,-21%,?,?,-1%
Fc1ccccc1NC(=S)N/N=C/c1ccccc1Br,?,i,7.1µM*,7.1µM*,i,18µM*
O=C(O)[C@@H]1CSC2c3ccccc3C(=O)N21 (stereo not given in full),-13%,i,23%,25%,i,7%
CCCCc1cc2c(c(NC(=O)CC)n1)c(=O)oc1ccccc12,5%,16µM*,-10%,1%,i,-5%
Cc1ccc2cc(C#N)c(N3CCCC3)nc2c1C,?,i,-4%,0%,i,11µM*
CCc1nc2ccc(C(=O)NCCNC(C)=O)cn2c1N(CCC(C)C)CCN(C)C,/,i,19%,9%,i,/
SMILES,MCF10A rerep,KB-V1 cytotox,HT1080-NT tox,HT1080 IDH1KD tx,KB-3-1 cytotox,SW480 rereplic
CC(=O)N1CCN(c2cc(N3CCc4ccccc4C3)c(F)cc2[N+](=O)[O-])CC1,?,18µM*,?,?,i,-4%
O=C(NCc1cccs1)C1CCCN(c2ncccn2)C1 (stereo not given),0%,?,0%,0%,i,1%
C[n+]1cn(CC(O)COCc2ccccc2)c2ccccc21 (stereo not given),6%,i,-8%,-6%,i,-2%
O=c1oc2ccccc2cc1-c1nc2c(s1)CCc1ccccc1-2,?,i,2%,1%,i,21µM*
O=C1C(=O)C(c2cc(O)c(O)c(O)c2)Oc2cc(O)cc(O)c21 (stereo not given),/,i,/,/,?,/
COc1ccc(C2Nc3ccccc3-c3nnc(SC)nc3O2)cc1C (stereo not given),/,i,/,/,i,/
CCOC(=O)C1(Cc2cccc(OC)c2)CCCN(C(=O)c2cc(C)on2)C1 (stereo not given),-1%,i,-1%,5%,i,16%
O=C(C[n+]1ccncc1)c1ccc2ccccc2c1,/,i,/,/,?,/
COc1ccc(CCC(=O)O)cc1,/,i,/,/,i,/
CCOC(=O)CN1C(=O)N[C@@H](c2ccccc2)[C@H](C(C)=O)[C@H]1C,?,i,0%,0%,i,-1%
CN(C)CC/C=C1/c2cc(F)ccc2Sc2ccc(Cl)cc21,44%,i,23µM*,16µM*,i,-80%
CC(=O)c1ccc(Nc2nc(C(N)CCc3ccccc3)cs2)cc1 (stereo not given),/,i,21µM*,?,i,/
COc1cc(NC(=O)c2cccs2)c(OC)cc1NC(=O)c1ccco1,12%,?,4%,-3%,i,-314%
CNc1ncc(-c2nnnn2-c2ccccc2)c(-c2ccccc2)n1,?,21µM*,-2%,-18%,i,15µM*
COc1cc(-c2noc(C)c2C#CC2(N)CCCCC2)cc(OC)c1OC,?,21µM*!,-23%,-23%,?,-4%

# Screening data from PubChem BioAssay.
